High-throughput results: PubChem BioAssay, National Center for Advancing Translational Sciences (NCATS)
An excerpt weighted towards active compounds, which were near 6.5% of everything screened.
HT1080-NT tox = qHTS for induction of synthetic lethality in tumor cells producing 2HG: qHTS for the HT-1080-NT fibrosarcoma cell line. HT-1080-NT fibrosarcoma viability, CellTiter-Glo ATP luminescence, 48 h. Potency, µM (series often up to 46.1 µM), most hits filed as cytotoxic. actives 1.6% (n = 360,000);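 further: NT is the 2HG producing partner of a matched IDH1 knockdown line; nearly all actives have a fitted effect of over 55% in size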
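A 48-hour cytotoxicity screen used HT-1080-NT cells plated 2 hours before compound delivery. ATP-based CellTiter-Glo luminescence measured viability, normalized to DMSO and no-cell controls.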
Giardia killer = Small Molecules that selectively kill Giardia lamblia: qHTS. Giardia lamblia trophozoite viability. activity change, % at 7.66 µM, hits read low. actives 0.15% (n = 340,000). AID 540267, 2011; in the data active means activity change below about -80%; inconclusive means between about -30% and that limit;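 further: parasites exposed to compound for two days anaerobically before the ATP read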
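Trophozoite viability was measured as ATP-dependent luminescence, read 15-30 min after reagent addition. Before that, parasites at 100 cells/well were exposed to compounds for 48 h, anaerobically, at 37 deg C.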
HepG2 tox = qHTS for Inhibitors of TGF-b: Cytotox Counterscreen. AID 588856, 2011. HepG2 CAGA-GFP viability, ATP luminescence, 18 h. Potency, µM (series often up to 46.1 µM), most hits filed as cytotoxic. actives 0.76% (n = 410,000)
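CellTiter-Glo luminescence gave cytotoxicity after 18 hours at 37 degrees C. The cells were HepG2 CAGA-GFP in 1% FBS DMEM, stimulated with 500 pg/mL TGF-beta after compound addition. %Activity was normalised to no-cell wells (complete cell-killing) and DMSO (no toxicity), and curves were fitted and classified.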
HT1080 IDH1KD tx = qHTS for induction of synthetic lethality in tumor cells producing 2HG: qHTS for the HT-1080-IDH1KD cell line. Potency, µM (highest dose often 46.1 µM), usual class: cytotoxic. actives 2% (n = 360,000). AID 686971, 2013. HT-1080 IDH1 knockdown viability, ATP luminescence, 48 h
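Using the IDH1-knockdown HT-1080 line run in the same batch and compound series as the NT line, viability after 48 h at 37 °C was determined by CellTiter-Glo luminescence and expressed as % activity.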
IL-1B inflam inh = qHTS for Inhibitors of Inflammasome Signaling: IL-1-beta AlphaLISA Primary Screen; AID 743279, 2014; actives 4.7% (n = 360,000); activity change, % at 57.5 µM; THP-1 LPS/ATP IL-1B secretion, AlphaLISA, 16 h; stronger effect = lower value; in the data active means activity change below about -50%; inconclusive means mostly about -30% to -49%
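Secreted IL-1B measured by AlphaLISA bead assay after 16 h compound exposure of THP-1 cells; compounds (final up to 57.5 uM) added 1 h before LPS (250 ng/mL) and ATP (1.25 mM) stimulation; lower signal means less secretion.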
TGFb SMAD3 inh = qHTS for Inhibitors of TGF-b; Potency, µM (highest dose often 46.1 µM), actives largely listed as inhibitors; actives 1.2% (n = 410,000); HepG2 CAGA-GFP TGF-b/SMAD3 reporter, GFP fluorescence, 18 h; TGF-beta stimulated, 500 pg/mL final; further: nearly all actives have a fitted effect of over 65% in size
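GFP signal (ex488/em500-530) from TGF-beta-stimulated HEPG2 CAGA-GFP cells, 500 pg/mL final, 18 h at 37 degrees C in DMEM plus 1% FBS, normalized to unstimulated and DMSO-stimulated controls.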
Large screens that a line does not name were inactive. Unless noted, the call rests on the fitted dose curve; in most records, active means well fitted curve in the direction sought with a large enough effect; inconclusive means small, poorly fitted or top-dose-only effect, or another doubt; inactive means no such curve, though single readings can be large; an effect the other way counts as inactive or inconclusive.

O=C(CC(=O)c1cc(Cl)ccc1O)c1ccccc1	HT1080-NT tox inconclusive, HepG2 tox 11.2µM, HT1080 IDH1KD tx inconclusive, TGFb SMAD3 inh inconclusive
Cc1ccc(NC(=O)CSc2ccccn2)cc1S(=O)(=O)N1CCOCC1	none
Cc1c2ccccc2nc2c(F)c(N(C)C)c(F)c(F)c12	none
OCCOc1cccc(CN2CCC(CO)(CCOc3ccccc3)CC2)c1	none
Cc1ccc(OCCCCNC2CCCC(C)C2C)c(C)c1 (stereo unspecified)	HT1080-NT tox 21µM, HT1080 IDH1KD tx inconclusive, IL-1B inflam inh -95, TGFb SMAD3 inh inconclusive
Cc1cccc(-c2cc3nc4c(c(NCc5ccco5)n3n2)CCCC4)c1	HT1080-NT tox inconclusive, HT1080 IDH1KD tx inconclusive, IL-1B inflam inh -98, TGFb SMAD3 inh inconclusive
CSc1nn(Cc2ccc(F)cc2)c(N)c1S(=O)(=O)c1ccc(Cl)cc1	HepG2 tox 14µM, TGFb SMAD3 inh 10µM (no result: HT1080-NT tox, Giardia killer, HT1080 IDH1KD tx, IL-1B inflam inh)
Cc1ccc(CNC(=O)c2nn(C)c(C)c2[N+](=O)[O-])cc1	none
Cc1ccc(C(=O)Nc2ncc(C)s2)o1	HT1080-NT tox inconclusive, HT1080 IDH1KD tx inconclusive
COc1cc(/C=C/C(=O)OC[C@H]2O[C@H](OC3(CO)OC(CO)C(O)C3O)[C@H](O)[C@@H](O)[C@@H]2O)ccc1O (stereo partly specified)	none
CC(Oc1ccc(Cl)cc1Cl)C(=O)Nc1cccnc1 (stereo unspecified)	none
CCOC(=O)c1cnc2ccc(OC)cc2c1Nc1ccc(N2CCN(C)CC2)cc1	HT1080-NT tox inconclusive, HT1080 IDH1KD tx 23µM, TGFb SMAD3 inh inconclusive
O=C(CSc1ncnc2nc[nH]c12)c1ccc2ccccc2c1	HT1080-NT tox 23µM, HT1080 IDH1KD tx inconclusive
Cc1cc(C)cc(NC(=O)CN2C(=O)NC(Cc3c[nH]c4ccccc34)C2=O)c1 (stereo unspecified)	none
CC(=O)c1ccc(NC(=O)NNS(=O)(=O)c2ccc(F)cc2)cc1	none
CCCCn1c(NCc2ccncc2)nc2ccccc21	none
CSc1ccc(S(=O)(=O)N(CC(=O)NCc2ccccn2)c2ccc(C)cc2)cc1	none
CN1CCN(c2nc(-c3ccccc3Cl)nc3ccccc23)CC1	IL-1B inflam inh inconclusive
COc1ccc2nc(NC(=O)c3cccc(-c4cc5ccccc5oc4=O)c3)sc2c1	HT1080-NT tox 15µM, HT1080 IDH1KD tx 18µM
Cc1ccc(-c2ccccc2[C@@H]2C[C@H]3CN(C)C(=O)[C@]34CCCN24)o1	none
Cn1c(=O)oc2cc(S(=O)(=O)NC3CCCc4ccccc43)ccc21 (stereo unspecified)	none
O=c1c(-c2ccco2)nc2ccccc2n1C(CCc1ccccc1)c1nc2ccccc2[nH]1 (stereo unspecified)	HT1080-NT tox inconclusive (no result: Giardia killer, HepG2 tox, TGFb SMAD3 inh)
COc1ccc(CCCNC(=O)C2Cc3c(-c4ccc(NC(C)=O)cc4)ccnc3O2)cc1 (stereo unspecified)	HT1080-NT tox inconclusive, HT1080 IDH1KD tx 16.4µM (no result: Giardia killer)
CC(C)C(N)c1csc(Nc2ccc(C(=O)c3ccccc3)cc2)n1 (stereo unspecified)	HT1080-NT tox inconclusive, HT1080 IDH1KD tx inconclusive, IL-1B inflam inh -60, TGFb SMAD3 inh inconclusive (no result: Giardia killer)
COc1ccc(Br)cc1CN1CCN(C(=O)c2ccc(OC)c(OC)c2)CC1	TGFb SMAD3 inh inconclusive
CCOC(=O)N/N=C/c1ccc(N(CC)CC)cc1O	HT1080-NT tox inconclusive, HT1080 IDH1KD tx 9.2µM
COc1ccc(NC(=O)c2sc3ncnc(N4CCN(c5ccccn5)CC4)c3c2C)cc1Cl	IL-1B inflam inh inconclusive, TGFb SMAD3 inh inconclusive
Cc1cc(C)c2nc(-c3ccncc3)cc(C(=O)N3CCN(Cc4ccccc4Cl)CC3)c2c1	HT1080-NT tox inconclusive, HT1080 IDH1KD tx inconclusive, IL-1B inflam inh -75, TGFb SMAD3 inh inconclusive
COc1ccc(CN(C(=S)Nc2ccccc2)C2CC(=O)N(c3ccc(Cl)cc3)C2=O)cc1 (stereo unspecified)	HT1080-NT tox 12µM, HT1080 IDH1KD tx inconclusive, TGFb SMAD3 inh inconclusive
COc1ccc(Cl)cc1NC(=O)CN(C)CC(=O)Nc1ccc(C)cc1Br	IL-1B inflam inh -67
CC(=O)c1c(C)n(-c2ccccc2)c2ccc(O)cc12	none
CCN(CC)S(=O)(=O)c1ccc(N2CCN(c3ccccc3OC)CC2)c(N)c1	HT1080-NT tox inconclusive, HT1080 IDH1KD tx inconclusive
CSc1ccc(S(=O)(=O)N2CCCC2)cc1	none
c1ccc(-c2cc3c(N4CCCCC4)ncnc3s2)cc1	Giardia killer inconclusive
CC1CN(C(=O)N2CCC(C(=O)N3CCN(c4ccccc4)CC3)CC2)c2cc(Cl)ccc2O1 (stereo unspecified)	TGFb SMAD3 inh inconclusive (no result: HT1080-NT tox, Giardia killer, HT1080 IDH1KD tx, IL-1B inflam inh)
CCN(c1ccccc1)S(=O)(=O)c1cc(C(=O)Nc2ccc(F)c(F)c2)ccc1F	HT1080-NT tox 15µM, HT1080 IDH1KD tx inconclusive, IL-1B inflam inh -89, TGFb SMAD3 inh 11µM
CC(C)c1ccc(NC(=O)Nc2nc(C(N)C3CCCCC3)cs2)cc1 (stereo unspecified)	HT1080-NT tox inconclusive, HepG2 tox 10µM, HT1080 IDH1KD tx 21µM, IL-1B inflam inh -113, TGFb SMAD3 inh 22µM (no result: Giardia killer)
Nc1ccc(-c2nc3ccc(N)cc3[nH]2)cc1	none (no result: HT1080-NT tox, HT1080 IDH1KD tx)
O=[N+]([O-])/C=C\c1ccc(N2CCOCC2)cc1	HT1080-NT tox 21µM, HT1080 IDH1KD tx 15µM, IL-1B inflam inh -80, TGFb SMAD3 inh inconclusive
CCOc1ccccc1CNC(=O)C1CCCN(c2nnc(C)c3c(C)n(-c4ccccc4)nc23)C1 (stereo unspecified)	HT1080-NT tox 21µM, HT1080 IDH1KD tx 18µM, TGFb SMAD3 inh inconclusive
Cc1nc2ccc(NS(=O)(=O)c3ccccc3F)cc2s1	Giardia killer inconclusive, TGFb SMAD3 inh inconclusive
CC(=O)O[C@H]1CC(C)(C)C(=C=C/C(C)=C/C=C/C(C)=C/C=C/C=C(C)/C=C/C=C(\C)C(=O)C[C@@]23O[C@]2(C)C[C@@H](O)CC3(C)C)[C@](C)(O)C1	IL-1B inflam inh -63, TGFb SMAD3 inh inconclusive
COc1ccc(CCCNC(=O)C2Cc3c(-c4cccc(C(C)=O)c4)ccnc3O2)cc1 (stereo unspecified)	HT1080-NT tox inconclusive, HT1080 IDH1KD tx inconclusive, TGFb SMAD3 inh inconclusive (no result: Giardia killer)
O=C(O)/C=C/c1ccc(S(=O)(=O)NCc2ccco2)cc1	none
O=c1c2ccccc2nc(-c2ccccc2)n1CCN1CCOCC1	none
COc1ccc(-n2nc3c(N4CCC(C(=O)NCc5ccccc5C)CC4)nnc(C)c3c2C)cc1	HT1080-NT tox 15µM, HT1080 IDH1KD tx 16µM, IL-1B inflam inh -95, TGFb SMAD3 inh inconclusive
COc1ccc(Nc2ncnc3scc(-c4ccc(OC)cc4)c23)cc1	HT1080-NT tox inconclusive, HT1080 IDH1KD tx inconclusive, TGFb SMAD3 inh inconclusive
O=C(C=Cc1ccccc1)c1ccc([N+](=O)[O-])cc1	HT1080-NT tox inconclusive, HT1080 IDH1KD tx inconclusive, TGFb SMAD3 inh inconclusive
O=C(NCc1ccccc1)C1=C[C@H](c2csc3ccccc23)C[C@H](OCc2ccc(CO)cc2)O1	HT1080-NT tox inconclusive, IL-1B inflam inh -52, TGFb SMAD3 inh inconclusive
CC(C)(C)c1csc(NC(=O)CCc2ccccc2)n1	IL-1B inflam inh -54
Cc1c(Cc2ccccc2)sc(NC(=O)/C=C/c2cccc3ccccc23)c1C(N)=O	HT1080-NT tox 13µM, HT1080 IDH1KD tx 32.6µM
Cc1onc(-c2ccccc2)c1C(=O)Nc1nnc(C(C)C)s1	none
